Bioassay records as filed in PubChem BioAssay.
TAG inh: inhibitors of triacylglycerol accumulation, primary screen, cell-based, uHTS, fluorescence, H9c2 | H9c2 cells, Nile Red lipid (TAG) fluorescence; cells loaded with 200 µM oleic acid | inhibition, % at 12.5 µM | 0.66% of 230,000 active | AID 651582, 2012;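 active means pattern-corrected inhibition of lipid staining of at least 50% with the nuclear-stain viability signal not falling by more than 50%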;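 further: 0% = DMSO wells and 100% = triacsin C control wells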
CHT allo act: CHT positive allosteric modulators, primary screen, cell-based, membrane potential dye, choline EC20; 0.49% of 310,000 active; CHT-expressing cells; stronger effect = higher value; LV-AA mutant CHT in HEK293 cells; High affinity choline transporter 1 (Homo sapiens), Q9GZV3; B-score at 10 µM;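 active means initial fluorescence not abnormally high and integrated response B-score, plate-corrected, over 3 SD above library mean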
Target sequence (Q9GZV3 whole entry, looked up): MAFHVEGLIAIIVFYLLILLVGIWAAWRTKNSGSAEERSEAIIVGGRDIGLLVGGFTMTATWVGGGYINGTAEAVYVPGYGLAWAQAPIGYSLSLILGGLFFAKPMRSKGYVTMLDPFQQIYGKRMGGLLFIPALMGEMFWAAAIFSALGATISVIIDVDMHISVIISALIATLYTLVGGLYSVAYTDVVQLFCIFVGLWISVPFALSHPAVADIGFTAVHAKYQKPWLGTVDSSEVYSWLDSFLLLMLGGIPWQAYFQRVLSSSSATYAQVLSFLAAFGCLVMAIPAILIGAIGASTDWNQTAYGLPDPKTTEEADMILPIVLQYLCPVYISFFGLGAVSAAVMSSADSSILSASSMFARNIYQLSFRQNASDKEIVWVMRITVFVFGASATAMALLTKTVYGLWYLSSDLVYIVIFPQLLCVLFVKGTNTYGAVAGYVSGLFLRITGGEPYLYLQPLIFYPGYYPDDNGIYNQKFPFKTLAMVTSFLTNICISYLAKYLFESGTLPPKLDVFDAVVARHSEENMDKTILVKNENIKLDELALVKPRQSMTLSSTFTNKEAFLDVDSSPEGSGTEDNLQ
CHT inh: inhibitors of human choline transporter CHT | High affinity choline transporter 1 (Homo sapiens), Q9GZV3 | CHT-expressing cells, membrane potential dye, choline response; stronger effect = lower value | B-score at 10 µM | 0.86% of 310,000 active | AID 488975, 2010;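 active means B-score over 3 SD under the library average, and starting fluorescence ratio not unusually high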;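 further: choline stimulus applied at its EC90 after an EC20 pre-addition; B-score computed on integrated fluorescence ratio after choline addition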
Kir21 block: inhibitors of mouse Kir2.1 inward-rectifier potassium channel | HEK293-Kir2.1, FluxOR thallium flux fluorescence; stronger effect = lower value | B-score at 10 µM | 0.85% of 310,000 active;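 active means fluorescence ratio B-score at or below minus 3 SD of library scores, with starting-brightness B-score within 2 SD, cut at about -4.2 in these data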;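 further: channel flux triggered by added potassium and thallium sulfate stimulus; B-score of peak minus minimum fluorescence over baseline after thallium stimulus; more negative B-score means stronger Kir2.1 block with less thallium influx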
* marks the source's active call; other numbers are inactive results; i = inactive; x = no result given. Most compounds without a hit are left out; they make up all but 2% or so of the library.

SMILES	TAG inh	CHT allo act	CHT inh	Kir21 block
CC(C)C[C@H](NC(=O)N1CCn2c1nc1ccccc12)C(=O)N1CCCCC1	x	i	i	0.27
CC(NC(=O)c1cc2c(=O)n3ccccc3nc2n(CC2CCCO2)c1=N)c1ccccc1 (stereo unspecified)	x	i	i	0.97
O=C(NCc1ccccc1)C1=C[C@@H](c2coc3ccccc3c2=O)C[C@@H](OCc2ccc(CO)cc2)O1	-6.1	i	i	-0.74
CCn1c2ccccc2c2cc(Nc3cc(C)nc4ncnn34)ccc21	35.7	i	i	-7.61*
COC(=O)C(Cc1c[nH]c2ccccc12)NC(=O)C(=O)c1c[nH]c2ccccc12 (stereo unspecified)	x	i	i	0.5
O=C(CSc1ccc(F)cc1)Nc1ccccc1N1CCOCC1	x	i	i	-13.5*
O=C(O)CCS(=O)(=O)c1nc(-c2cccs2)cc(C(F)(F)F)n1	x	i	i	-1.2
COc1ccc2nc(C)cc(N/N=C/c3ccccc3)c2c1	66.0*	x	x	x
O=[N+]([O-])c1ccccc1NC1CCN(Cc2ccccc2)CC1	-15.0	i	i	-7.04*
O=C(CNCc1ccccc1)Nc1ccc(Oc2ccccc2)cc1	x	i	i	-9.53*
COc1cccc(NC2=C(NCCO)C(=O)c3ccccc3C2=O)c1	34.6	i	i	-0.56
CCCCC(=O)Nc1nnc(CCOC)s1	x	i	i	-0.04
CCCCC(=O)Nc1ccc2c(c1)nc(CN1CCN(C(=O)OCC)CC1)n2C	x	i	i	-0.76
O=C(O)c1cn(-c2ccc(F)cc2)c2cc(Cl)c(F)cc2c1=O	x	i	i	-1.33
CCc1ccccc1NC1=NCC(=O)N1Cc1ccc(OC)cc1	3.9	i	i	-4.86*
c1ccc(Cc2ccc(OCCCNC3CCCC3)cc2)cc1	x	i	i	-8.13*
O=C(NN1C(=O)/C(=C/c2ccc(O)cc2)SC1=S)c1cccc(O)c1	x	i	-9.4*	-6.1
Nc1[nH]nc2ncc3cc4ccccc4nc3c12	10.0	i	i	-1.89
CC1CC(C)C[N+](=C2C=C(N3CCCC3)CC(C)(C)C2)C1 (stereo unspecified)	-21.6	x	x	-5.82*
O=[N+]([O-])c1ccc(C[n+]2cc(-c3ccccc3)n3c2CCCCC3)cc1	-18.4	i	i	-1.21
COc1cccc(NC(=O)C2CCCN2S(=O)(=O)c2ccc3c(c2)n(C)c(=O)c(=O)n3C)c1 (stereo unspecified)	x	i	i	1.1
CCOC(=O)C1=C(C)NC(SC)=C(C#N)C1CC(C)C (stereo unspecified)	29.4	i	i	-7.08*
COc1ccc(C2NC(=O)c3sc(=S)n(-c4ccccc4)c3N2)cc1 (stereo unspecified)	2.5	i	i	1.38
O=C(NCc1ccccn1)C(=O)NCC1OCCCN1S(=O)(=O)c1cc(F)ccc1F (stereo unspecified)	-0.7	i	i	-0.41
CCN1C(c2ccccc2)C(C)C(=O)C(C)C1c1ccccc1 (stereo unspecified)	-2.5	8.61*	i	-1.18
SMILES	TAG inh	CHT allo act	CHT inh	Kir21 block
COc1cc(/C=C2/C(=N)N3C(SC)=NSC3=NC2=O)ccc1OC(=O)c1ccco1	x	i	-6.48*	-4.6*
COc1ccccc1N(C(=O)CCl)c1cn(C(C)=O)c2ccccc12	73.7*	i	i	-0.08
COc1cc(C(=O)NCc2ncccc2C)ccc1OC1CCN(C(C)=O)CC1	-1.0	i	i	-0.11
Cc1cc(C(=O)OCC(=O)NCc2ccco2)c(C)n1-c1ccc(F)cc1	x	i	-6.27*	-1.5
O=c1c(Br)ccc(Br)cc1Br	98.8*	x	x	x
O=C(NC1CCCC1)c1ccc(CS(=O)(=O)Cc2ccccc2F)o1	x	i	i	1.75
O=C(Oc1ccc(/C=N/Nc2ccccc2)cc1)c1ccccc1	-12.4	i	i	-4.59*
COc1cc(C(=O)N/C(=C\c2cn(C)c3ccccc23)C(=O)NCCCn2ccnc2)cc(OC)c1OC	x	i	i	-1.59
COc1cccc(-n2nc(C(=O)Nc3ccc4c(c3)OCO4)c3ccccc3c2=O)c1	7.7	i	i	0.31
CC1CCCCN1CCCNC(=O)CN1C(=O)CSc2ccc(S(=O)(=O)N3CCOCC3)cc21 (stereo unspecified)	x	i	i	-1.18
COCC1CCN(C(=O)C2CCC(=O)N(CCc3cccc(F)c3)C2)CC1 (stereo unspecified)	7.5	i	i	0.16
CCN1CCN(c2nc3ccccc3n3cnnc23)CC1	1.3	i	i	1.54
Cc1ccc(C2CC(=O)NC(SCc3ccccc3)=C2C#N)o1 (stereo unspecified)	x	i	i	-6.89*
COc1cccc(NC(=O)CSc2nc3c(sc4ccccc43)c(=O)n2CCCN2CCCC2)c1	x	i	i	-5.68*
Cc1cc(C)cc(-n2c(C)cc(/C=N/NC(=O)CN(c3c(C)cccc3C)S(C)(=O)=O)c2C)c1	x	i	i	0.06
COc1cc(/C=N\Nc2nc3ccccc3[nH]2)cc(OC)c1OC	11.0	i	i	-0.28
CCCCCc1cc(O)c2c(C)cc(=O)oc2c1	x	i	i	-0.48
COc1ccc(S(=O)(=O)NCCSCc2ccco2)cc1Cl	-13.5	i	i	-6.27*
COc1ccccc1CNCC(O)Cn1c2ccccc2c2ccccc21 (stereo unspecified)	38.4	i	i	-13.3*
Cc1cc(C)nc(SCCn2c(N3CCOCC3)nc3c2c(=O)[nH]c(=O)n3C)n1	3.0	i	i	1.85
Cc1ccccc1CSc1nccn1-c1ccccc1	-22.7	i	i	-4.43*
COc1ccc(-n2cccc2/C=C/[N+](=O)[O-])cc1	x	i	i	-4.76*
COc1cccc(-c2sc3cc(OC)c(OC)cc3c2-c2ccc(OCCN3CCCCC3)cc2)c1	91.9*	x	x	x
Cc1cccc2cc(C#N)c(SCC(=O)NCc3cccs3)nc12	x	i	i	-1.03
CNC[C@H](CC1CCCCC1)NC[C@H](Cc1ccccc1)NCCC12CC3CC(CC(C3)C1)C2	139.0	i	i	-8.21*
SMILES	TAG inh	CHT allo act	CHT inh	Kir21 block
NC(=O)N/N=C\c1cc(Br)ccc1O	x	i	i	1.52
COc1ccc(Nc2nc(-c3sc(NC(C)=O)nc3C)cs2)cc1	x	i	-5.09*	0.07
C[C@H]1CN([C@@H](C)CO)C(=O)c2cccc(NS(=O)(=O)c3ccc(F)cc3)c2O[C@H]1CN(C)S(=O)(=O)c1cn(C)cn1	-16.7	x	x	x
Cc1ccc(CN=C(Nc2ccccc2)NC2CCCCC2)cc1	x	i	i	-6.51*
COc1cc(CNCc2ccc(OC)cc2OC)cc(OC)c1	-2.6	i	i	-1.56
CC(NC(=O)c1cccc(OC2CCN(C3CCN(C)CC3)CC2)c1)c1ccccc1 (stereo unspecified)	x	i	i	-1.52
c1ccc(-c2csc3nnc(SCc4ccc5c(c4)OCCO5)n23)cc1	-107.7	i	i	-5.23*
